The sample as a whole holds a higher share of hits than the screen did.
15-hLO-2 inh: inhibitors of human 15-lipoxygenase 2 (ALOX15B) | purified 15hLO-2, xylenol orange hydroperoxide absorbance | Potency, µM (series often up to 57.1 µM), actives largely listed as inhibitors | 110,000 compounds, 0.56% hits | AID 881; note: nearly all actives have a fitted effect of over 60% in size
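Enzyme 50 nM, AA 45 uM, 25 mM Hepes pH 7.5 + 0.01% Triton X-100; cpd preinc 15 min RT, rxn 90 min RT; stop/detect with 200 uM XO + 300 uM Fe(II) in 50 mM H2SO4, 30 min; A573/A405.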
PNC assembly inh: perinucleolar compartment assembly inhibition; activity change (PNC), negative = inhibition, % at 10 µM; 140,000 compounds, 3.1% hits; PC3M PTB-GFP, PNC prevalence imaging, 16 h; active compounds read low;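 active = readout at or below -70, meaning at least 70% loss of cells showing the perinucleolar compartment, a nuclear body marking cancer cells; inconclusive = readout between -30 and a set limit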
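Compounds are pinned in duplicate onto adhered PC3M cells stably expressing GFP-tagged PTB and incubated 16 h at 37 C. Cells are then fixed, nuclei stained with Hoechst, and PNC-positive cells counted.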
IMPase cell inh: membrane-permeable compound that blocks inositol monophosphatase; CHO-M1 cells, IP1 accumulation, HTRF TR-FRET ratio; inhibition (IP1 accumulation), % at 46.1 µM; 120,000 tested, under 10 active; active = well fitted curve in the direction sought with a large enough effect in the signal ratio, not every such curve was filed as active; inconclusive = small, poorly fitted or top-dose-only effect, or a change in a side signal; inactive = no such curve, though single readings can be large or run the other way; the % refers to the signal ratio;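 note: cells stimulated with carbachol in lithium chloride buffer; higher means more IMPase inhibition seen as more IP1 and lower FRET ratio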
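The IP-One HTRF competitive assay in carbachol-stimulated CHO-M1 cells quantifies cellular IP1. Compounds spanned up to 46 uM final, and activity is expressed as AC50 from concentration-response fits of the ratio and donor data.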
IMPase Li inh: IMPase inhibition in cells with lithium potentiation. CHO-M1 cells, IP1 TR-FRET (IP-One), carbachol + lithium. AID 1457. Potency, µM (highest dose often 59.4 µM), hits mostly inhibitors. 210,000 compounds, 0.35% hits;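 note: IP1 builds up when IMPase is blocked and the TR-FRET signal falls; nearly all actives have a fitted effect of over 50% in size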
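Lithium-sensitised IP1 accumulation assay; M1-expressing CHO cells treated 30 min at 37C with compound. Competitive antibody detection by time-resolved FRET followed a 10 min room-temperature lysis step.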
12-hLO inh: blocks human 12-lipoxygenase activity | purified 12-hLO, xylenol orange hydroperoxide absorbance | Potency, µM (series often up to 57.1 µM), actives largely listed as inhibitors | 150,000 compounds, 0.12% hits | AID 1452; note: nearly all actives have a fitted effect of over 55% in size
Target sequence (P18054 whole entry, looked up): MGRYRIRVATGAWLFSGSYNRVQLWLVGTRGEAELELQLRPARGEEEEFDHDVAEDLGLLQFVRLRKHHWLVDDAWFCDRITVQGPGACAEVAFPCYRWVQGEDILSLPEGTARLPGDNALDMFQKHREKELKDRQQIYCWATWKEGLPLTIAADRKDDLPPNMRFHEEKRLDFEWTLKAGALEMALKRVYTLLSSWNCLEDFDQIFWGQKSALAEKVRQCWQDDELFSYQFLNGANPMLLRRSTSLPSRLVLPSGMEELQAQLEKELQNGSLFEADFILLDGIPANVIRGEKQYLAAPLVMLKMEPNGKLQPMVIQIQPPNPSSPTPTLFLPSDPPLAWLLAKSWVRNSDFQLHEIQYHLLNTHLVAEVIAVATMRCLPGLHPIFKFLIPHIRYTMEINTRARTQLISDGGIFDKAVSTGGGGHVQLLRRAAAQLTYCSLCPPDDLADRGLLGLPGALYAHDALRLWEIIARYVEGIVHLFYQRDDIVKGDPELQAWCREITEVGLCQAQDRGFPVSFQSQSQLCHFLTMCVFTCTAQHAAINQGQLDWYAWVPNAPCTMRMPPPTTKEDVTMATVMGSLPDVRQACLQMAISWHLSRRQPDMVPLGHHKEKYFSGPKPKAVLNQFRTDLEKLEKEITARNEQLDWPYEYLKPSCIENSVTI
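Purified human 12hLO (150 nM), preincubated 15 min with compound, then 40 uM arachidonic acid for 30 min, room temperature, Hepes pH 7.0 with 0.01% Triton X-100. Hydroperoxide detected by ferrous iron/xylenol orange; 573/405 nm absorbance ratio gives reaction progress.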
A number is an active result; n = inactive; u = inconclusive; x = no result shown; [ ] = another dose, or the depositor's remark. Unless noted, calls come from the whole dose curve; as a rule, active = well fitted curve in the direction sought with a large enough effect; inconclusive = small, poorly fitted or top-dose-only effect, or another doubt; inactive = no such curve, though single readings can be large; an effect the other way counts as inactive or inconclusive.

SMILES	15-hLO-2 inh	PNC assembly inh	IMPase cell inh	IMPase Li inh	12-hLO inh
CC/C(=C\C1CCCCC1)C(NP(=O)(c1ccccc1)c1ccccc1)c1ccccc1 (stereo not given)	x	-89.9	x	n	n
Cc1nn(C(=O)COc2ccccc2)c(C)c1Sc1ccccc1	x	x	n	x	x
CCOc1ccc(NC(=O)c2c(NC(=O)c3cccs3)sc3c2CCC(C(C)(C)C)C3)cc1 (stereo not given)	x	x	n	x	x
Oc1cccc(NC(=S)Nc2cccnc2)c1	x	-87.6	x	n	n
COc1ccccc1C1C=C(c2ccc(Cl)cc2)Nc2nc(-c3ccc(Cl)cc3)nn21 (stereo not given)	x	x	n	x	x
CCOC(=O)Cn1c(-c2nonc2NC(=O)c2ccccc2F)nc2ccccc21	n	-108	n	n	n
CCC(=O)c1ccc(OCC(O)Cn2c(C)nc3ccccc32)cc1 (stereo not given)	n	-121.2	n	n	n
COc1ccccc1N1CCN(C(=O)c2oc3ccc(F)cc3c2C)CC1	x	n	x	n	n
C[C@@H](CCc1ccc(O)cc1)NCCc1ccc(O)c(O)c1	n	x	n	n	n
CC(C)OCCCNc1ncnc2c1[nH]c1ccccc12	n	-97	n	n	n
C[C@@H]1C[C@](C)(C(=O)c2ccco2)C=C1c1ccco1	x	x	x	n	x
COc1cc(NC(=S)NCc2cccnc2)cc(OC)c1OC	x	x	x	n	x
O=C(C[n+]1cc(-c2ccccc2)n2c1CCC2)N1c2ccccc2Sc2ccccc21	x	-119	n	n	n
CCCc1ccc(OCc2nc(-c3ccc(NC(=O)c4cccs4)cc3)no2)cc1	x	-91	x	n	n
CC1(C)Cc2c(C#N)c(NCCCO)nc(-c3ccccc3)c2CO1	n	n	n	n	n
CCCCCCn1c(NCC)nc2c1c(=O)[nH]c(=O)n2C	n	-92.7	n	n	n
CCOc1ccccc1CNS(=O)(=O)c1ccc2[nH]c(=O)sc2c1	n	-107	n	n	n
COc1cc2c(cc1OC)C1(CCCC1)CNC2C (stereo not given)	x	n	n	n	n
Cc1ccc(S(=O)(=O)NC(CC(=O)N2CCOCC2)c2ccco2)cc1 (stereo not given)	n[11.4 µM]	-90.9	n[1.84 µM]	u	n
COc1ccccc1Nc1nc2ccc(Cl)cc2nc1-n1nc(C)cc1C	x	x	n	x	x
CN(C)C1CCN(C(=O)c2ccc(-n3c(=O)c(=O)[nH]c4ccccc43)cc2)C1 (stereo not given)	x	x	x	x	n
O=C(O)c1nc(-c2ccccc2)n(-c2cccc(C(F)(F)F)c2)n1	x	x	x	n	x
FC(F)(F)c1ccc(/C=N/N2CCN(Cc3ccccc3)CC2)cc1	x	u	x	n	n
CCOC(=O)c1c(NC(=O)CN2CCN(C(=O)c3ccco3)CC2)sc2c1CCCC2	x	-100	n	n	n
Cc1nc2c(=O)[nH]c(=S)n(C)c2nc1C	x	-114	x	n	n
SMILES	15-hLO-2 inh	PNC assembly inh	IMPase cell inh	IMPase Li inh	12-hLO inh
COc1cccc([C@@H]2Oc3ccc(Br)cc3C(=O)[C@H]2OC(=O)NS(=O)(=O)c2ccc(C)cc2)c1	x	x	x	n	x
O=C(c1ccccc1)N1CCN(Cc2ccccc2)CC1	x	-100	n	n	n
C[Si](C)(C)Cl	n	x	x	n	n
CCCC(=O)Nc1ccccc1-c1nnn(CC(=O)Nc2ccc(OC)cc2)n1	n	-81	n	n	n
O=C(NC1CC2CCC1C2)C1COc2ccccc2O1 (stereo not given)	n	-85.8	n	n	n
CC(C)(C)c1nnc(NC(=O)CCn2cnc3ccccc3c2=O)s1	x	x	x	n	x
O=C1c2cccc3c([N+](=O)[O-])ccc(c23)C(=O)N1c1ccc(Cl)cn1	n	n	n	n	n
COCCCNC(=O)C1CC(=O)N(Cc2ccc(OC)cc2)C1 (stereo not given)	n	n	n	n	n
COc1ccccc1NC(=O)c1cccc(S(=O)(=O)N2CCCCCC2)c1	x	x	n	x	x
O=C1N=C(N2CCOCC2)SC1=C1CCCCC1	n	n	n	n	n
Cc1sc2ccccc2[n+]1CCC(=O)O	n[11.4 µM]	x	x	n	n[11.4 µM]
O=C(Cc1cccc(C(F)(F)F)c1)NCc1cccc(Cl)c1	x	u	n	n	n
O=P(O)(CCc1ccccc1)CN1CCCCC1	n	-82	n	n	n
CSCCC(NC(=O)c1ccccc1)C(=O)NC1CCCC1 (stereo not given)	n	-84	n	n	n
COc1ccc(NC(=O)CSc2c(C)n[nH]c2C)cc1	n	n	n	n	n
Cc1cc(NCc2ccco2)n2ncnc2n1	x	-119.3	n	n	n
CC(C)(C)OC(=O)NCc1nc(N)n[nH]1	x	-100	n	n	n
[N-]=[N+]=NCC1OC(n2cnc3c(=O)[nH]c(N)nc32)C(O)C1O (stereo not given)	n	x	x	n	n
Cc1ccc(S(=O)(=O)Cc2ccc(C(=O)NCc3ccc4c(c3)OCO4)o2)cc1	n	-107	n	n	n
Cc1ccc(S(C)(=O)=O)cc1S(=O)(=O)Nc1cccc(Cl)c1	x	-112	x	n	n
CC1=CC(C)(C)N(S(=O)(=O)c2ccc(C)cc2)c2ccc(C)cc21	n	-90.5	n	n	n
CSCCC(NC(=O)c1ccccc1)C(=O)NC1CC1 (stereo not given)	x	n	n	n	n
Cc1nc(SCC(=O)Nc2ccccc2C(F)(F)F)c(C#N)c(C)c1CC(=O)c1ccc(Br)cc1	n	u	n	10µM	n
Nn1c(SC/C=C/c2ccccc2)nnc1-c1ccncc1	n	n	u	n	n
Cc1ccccc1NC(=O)CSc1nc(N)c2c3c(sc2n1)CSC(C)(C)C3	x	n	x	n	n
SMILES	15-hLO-2 inh	PNC assembly inh	IMPase cell inh	IMPase Li inh	12-hLO inh
Cc1cc(-n2c(C)cc(C(=O)CSc3nnnn3-c3ccc(Cl)cc3)c2C)no1	x	-100	n	n	n
N#CC1=C(N)C(C#N)(C#N)[C@H](c2ccncc2)[C@H]2CC3(CC=C12)OCCO3	n	-97.8	n	x	n
Cc1cccc(CN2CCC(CNC(=O)CCNC(=O)Cn3ccc4ccccc4c3=O)CC2)c1	n	u	n	n	n
Cc1[nH]nc2c1C(c1ccccc1F)NC2=O (stereo not given)	n	-103	n	n	n
Cc1cc(C)cc(NC(=O)CCC(=O)Nc2cc(C)on2)c1	x	-100	n	n	n
COC(=O)CCC(=O)Oc1ccc(OC(=O)CCC(=O)OC)cc1	x	-113	x	n	n
COc1cc(Cl)c(C)cc1NC(=O)CSc1cc(Cl)ccc1Cl	x	-119	n	n	n
CCOc1ccc2cc(C#N)c(SCC(=O)NC(C)CC)nc2c1 (stereo not given)	n	n	u	3.5µM	n
CC(C)c1ccccc1NC(=O)COc1ccc(C(=O)NCCc2ccccc2)cc1	x	n	n	n	n
Cc1cnc(C)c(N2CCC(C(=O)NCc3cccs3)CC2)n1	n	-126.9	n	n	n
COCCn1c(SCC(=O)NNC(=O)c2ccccc2)nc2ccccc2c1=O	x	u	n	x	n
